# In all, about 69,000 compounds went through this assay and about 50 (0.07%) showed an effect of 50% or more. The entries come from a sample that favours strong results as a whole.
# Biological target: Lysine--tRNA ligase (Plasmodium falciparum (isolate 3D7)) (UniProt Q8IDJ8)
# Assay: Pf-KRS-1 (Lysyl-RNA Synthetase-1, KRS-1, cytosolic KRS) from Plasmodium falciparum. Inhibitor assay, 384 well plate, luminescence read.
# Assay type: functional
# Design: scale not given: in the data most compounds retested in dose-response had high values
# Settings: 30 µM
# Sequence of Lysine--tRNA ligase (Plasmodium falciparum (isolate 3D7)) (Q8IDJ8 1-583): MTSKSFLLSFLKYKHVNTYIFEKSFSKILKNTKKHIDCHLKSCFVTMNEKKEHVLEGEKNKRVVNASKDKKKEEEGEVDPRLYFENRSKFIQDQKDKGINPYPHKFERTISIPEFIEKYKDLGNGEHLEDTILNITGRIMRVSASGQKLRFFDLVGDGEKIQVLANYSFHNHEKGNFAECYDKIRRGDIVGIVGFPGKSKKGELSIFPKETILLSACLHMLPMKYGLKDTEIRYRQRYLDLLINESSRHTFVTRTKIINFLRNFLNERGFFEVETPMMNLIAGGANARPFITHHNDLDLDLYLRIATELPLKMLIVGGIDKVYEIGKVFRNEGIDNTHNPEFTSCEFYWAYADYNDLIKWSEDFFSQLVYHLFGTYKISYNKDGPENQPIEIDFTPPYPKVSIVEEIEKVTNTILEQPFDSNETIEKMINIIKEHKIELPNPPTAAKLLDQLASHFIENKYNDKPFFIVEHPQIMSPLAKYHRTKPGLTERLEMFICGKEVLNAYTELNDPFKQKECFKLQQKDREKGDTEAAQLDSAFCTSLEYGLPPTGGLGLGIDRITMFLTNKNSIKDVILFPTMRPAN
row,Compound,Percent Effect
1,COc1cccc(CNc2nc(N3CCOCC3)ns2)c1OC,-2.52%
2,Cc1c(Cl)cccc1S(=O)(=O)N1C[C@@H]2CC[C@H](C1)N(C)C2=O,3.71%
3,Cn1ncc2c1NC(=O)CC2c1ccccc1Br (stereo not given),1.2%
4,COCCN(C(=O)c1ccccn1)c1nc2c(s1)CCc1c-2cnn1C,52.4%
5,CNc1nc2c(s1)C(c1ccccc1Cl)CC(=O)N2 (stereo not given),84.5%
6,COCCN1C(=O)[C@H]2CC[C@@H]1CN(S(=O)(=O)c1ccc(OC)cc1)C2,5.86%
7,CNc1nc2c(s1)C(c1c(F)cccc1Cl)CC(=O)N2 (stereo not given),70%
8,O=C(Nc1ccccc1)[C@H]1C[C@@H]2CN(S(=O)(=O)c3ccccc3)C[C@H]1O2,1.2%
9,CCCN(C(=O)c1cccnc1)c1nc2c(s1)CCc1c-2cnn1C,44%
10,Cn1ncc2c1NC(=O)CC2c1ccccc1Cl (stereo not given),6.28%
11,OC1CN(c2nc3c(C(F)(F)F)cccc3s2)C1,-2.21%
12,COCC(=O)N1CCN(S(=O)(=O)c2ccccc2)[C@H]2CS(=O)(=O)C[C@H]21,2.66%
13,Fc1ccccc1CN1C[C@@H]2OCCN(c3ncccn3)[C@@H]2C1,-1.46%
14,Cc1noc(C)c1CN1CC[C@H]2[C@H]1CCN2CC1CCOCC1,59%
15,COCCN(C(=O)c1cnccn1)c1nc2c(s1)CCc1c-2cnn1C,8.73%
16,COc1ccc(C2CC(=O)Nc3nc(N4CCOCC4)sc32)cc1 (stereo not given),82.2%
17,O=C(N1CCCC1)N1C[C@H]2CCC[C@@]2(COCc2ccccn2)C1,2.76%
18,COc1cccc(C2CC(=O)Nc3nc(N4CCOCC4)sc32)c1OC (stereo not given),77.8%
19,CCCN(C(=O)COC)c1nc2c(s1)CCc1c-2cnn1C,74.8%
20,Cn1nc2c(cc1=O)CN(Cc1nc(-c3ccco3)no1)CC2,5.02%

row,Compound,Percent Effect
1,O=C([C@@H]1CCO[C@@H]2CCN(Cc3ccc(F)cc3)C[C@H]21)N1CCCCO1,4.98%
2,CC(NC(=O)C1=NN(C)C(=O)CC1)c1ccccc1Cl (stereo not given),7.44%
3,COc1ccc(OC)c(C2CCN(CC(C)(C)N3CCOCC3)C2)c1 (stereo not given),1.11%
4,COc1ccccc1C1CC(=O)Nc2nc(N3CCCCC3)sc21 (stereo not given),84.3%
5,O=C(c1cscn1)N1CC[C@@H]2[C@@H]1CCN2C1CCOCC1,1.62%
6,Cc1noc(C)c1CN1CCO[C@H]2CN(CC3CC3)C[C@H]21,2.54%
7,O=C(c1ccco1)N1CC[C@@H]2O[C@H](COCC3CCOCC3)CC[C@@H]21,0.363%
8,COc1cccc(C2SCC(=O)Nc3n[nH]cc32)c1OC(C)C (stereo not given),1.84%
9,CCC(=O)N1CC[C@H]2C(=O)N(Cc3ccc(OC)cc3)CCO[C@H]2C1,4.55%
10,CCCN(CCc1cccc(F)c1)c1ccc2nnnn2n1,10.9%
11,Cn1ncc2c1NC(=O)CC2c1c(F)cccc1Cl (stereo not given),2.46%
12,O=C(N1CCCO1)[C@@]12CCO[C@@H]1CCN(Cc1ccccc1)C2,4.7%
13,CNc1nc2c(s1)C(c1cc(Cl)ccc1F)CC(=O)N2 (stereo not given),44.9%
14,CCCN(C(=O)c1ccncc1)c1nc2c(s1)CCc1c-2cnn1C,16.2%
15,COc1ccc(OC)c(C2SCC(=O)Nc3n[nH]cc32)c1 (stereo not given),4.67%
16,Cn1ncc2c1NC(=O)CC2c1ccc(Cl)cc1Cl (stereo not given),9.51%
17,CC(C)CN1Cc2nc(N3CCC(O)CC3)ncc2C1=O,4.55%
18,Cc1ncsc1CN1C[C@H]2OCC[C@H]2[C@H](C(=O)NCC2CC2)C1,0.98%
19,Cc1nccc([C@H]2C[C@@H]3CCN(S(C)(=O)=O)C[C@H]3O2)n1,-0.787%
20,CCOCC1CN(Cc2ccc(OC)cc2)Cc2nn(CC3CC3)cc21 (stereo not given),60.3%

row,Compound,Percent Effect
1,O=C(NCC1CC1)[C@@H]1CC[C@@H]2[C@@H](CCN2Cc2ccco2)O1,-0.532%
2,COCc1nc2cc(NCc3csc(C)n3)ccc2o1,10.7%
3,Cc1cc(Br)c(O)c(-c2nc(N3CCOCC3)sc2C)c1,2.13%
4,CCCN(C(=O)c1cnc(C)cn1)c1nc2c(s1)CCc1c-2cnn1C,40.4%
5,COc1ccc(OC)c(C2CC(=O)Nc3nc(N4CCOCC4)sc32)c1 (stereo not given),84.5%
6,CCOCC1CN(Cc2ccc(OC)cc2)Cc2nn(C)cc21 (stereo not given),-4.8%
7,CNc1nc2c(s1)C(c1ccc(Cl)cc1Cl)CC(=O)N2 (stereo not given),47.4%
8,CCOCC1CN(Cc2ccc(F)cc2)Cc2nn(CC3CC3)cc21 (stereo not given),3.6%
9,CNc1nc2c(s1)C(c1cccc(F)c1F)CC(=O)N2 (stereo not given),50.5%
10,O=C(c1ccc[nH]1)N1C[C@H](OCc2ccccn2)[C@H]2COC[C@H]21,-1.37%
11,Fc1cccc(CCN(c2ccc3nnnn3n2)C2CC2)c1,5.52%
12,Fc1cnc(N2CCO[C@H]3CN(CC4CCC4)C[C@H]32)nc1,-1.14%
13,CCCn1cc(NC(=O)c2cccnc2O)ccc1=O,10.4%
14,Cn1nc2c(cc1=O)CN(Cc1nc(-c3cccnc3)no1)CC2,-1.07%
15,CCn1ncnc1C1CC(=O)NCc2nc(N3CCOCC3)sc21 (stereo not given),0.366%
16,CC(C)=CCN1C(=O)[C@H]2CC[C@@H]1CN(C(=O)CCc1n[nH]c(C)c1C)C2,-4.7%
17,O=C(c1ccncc1)N1C[C@@H]2CC[C@H](C1)N(C(=O)C1CCCC1)C2,-0.475%
18,COCCNC(=O)[C@H]1C[C@@H]2CCN(CCc3ccccc3)C[C@@H]2O1,1.68%
19,COc1cccc(C2CC(=O)Nc3nc(N4CCCCC4)sc32)c1OC (stereo not given),84.4%
20,CC(C)SCCn1ccc2[nH]c(=O)c(C#N)cc2c1=O,48.5%
